Test results taken from PubChem BioAssay (Tox21).
Results filed as inconclusive are left out. Active and inactive are the calls of the source. Unless noted, calls follow the shape of the dose curve; as a rule, active = well fitted curve in the direction sought with a large enough effect in the repeat runs; inconclusive = weak or mixed curves; inactive = no such curve, though single readings can be large; an effect the other way counts as inactive or inconclusive.

What was measured:
[1] = qHTS assay to identify small molecule antagonists of the glucocorticoid receptor (GR) signaling pathway - cell viability counter screen (AID 720693); also: nearly all actives have a fitted effect of over 55% in size
[2] = qHTS assay for identifying genotoxic compounds that show differential cytotoxicity against isogenic chicken DT40 cell lines with known DNA damage response pathways - wild type cell line (AID 743012); also: nearly all actives have a fitted effect of over 60% in size; also: potency is read from the fitted curve at half-maximal effect
Method in brief: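 Cytotoxicity in repair-proficient parental chicken DT40 cells serves as the comparator for Rad54/Ku70- and Rev3-deficient lines. Cells were exposed to compounds for 40 h at 37 C/5% CO2, and ATP-based luminescence (CellTiter-Glo) measured viability.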

[3] = qHTS assay for identifying genotoxic compounds that show differential cytotoxicity against isogenic chicken DT40 cell lines with known DNA damage response pathways - Rev3 mutant cell line (AID 743014); also: nearly all actives have a fitted effect of over 55% in size; also: potency is read from the fitted curve at half-maximal effect
[4] = qHTS assay for identifying genotoxic compounds that show differential cytotoxicity against isogenic chicken DT40 cell lines with known DNA damage response pathways - Rad54/Ku70 mutant cell line (AID 743015); also: nearly all actives have a fitted effect of over 60% in size; also: potency is read from the fitted curve at half-maximal effect
[5] = qHTS assay to identify small molecule antagonists of the androgen receptor (AR) signaling pathway - cell viability counter screen (AID 743033; also: nearly all actives have a fitted effect of over 45% in size)
[6] = target: Androgen receptor (Homo sapiens) (UniProt P10275); assay: qHTS assay to identify small molecule antagonists of the androgen receptor (AR) signaling pathway (AID 743035; active = well fitted inhibition curve with a large enough effect in the signal ratio in the repeat runs, not every such curve was filed as active; the % refers to the signal ratio)
Sequence of Androgen receptor (Homo sapiens) (P10275 whole entry, looked up): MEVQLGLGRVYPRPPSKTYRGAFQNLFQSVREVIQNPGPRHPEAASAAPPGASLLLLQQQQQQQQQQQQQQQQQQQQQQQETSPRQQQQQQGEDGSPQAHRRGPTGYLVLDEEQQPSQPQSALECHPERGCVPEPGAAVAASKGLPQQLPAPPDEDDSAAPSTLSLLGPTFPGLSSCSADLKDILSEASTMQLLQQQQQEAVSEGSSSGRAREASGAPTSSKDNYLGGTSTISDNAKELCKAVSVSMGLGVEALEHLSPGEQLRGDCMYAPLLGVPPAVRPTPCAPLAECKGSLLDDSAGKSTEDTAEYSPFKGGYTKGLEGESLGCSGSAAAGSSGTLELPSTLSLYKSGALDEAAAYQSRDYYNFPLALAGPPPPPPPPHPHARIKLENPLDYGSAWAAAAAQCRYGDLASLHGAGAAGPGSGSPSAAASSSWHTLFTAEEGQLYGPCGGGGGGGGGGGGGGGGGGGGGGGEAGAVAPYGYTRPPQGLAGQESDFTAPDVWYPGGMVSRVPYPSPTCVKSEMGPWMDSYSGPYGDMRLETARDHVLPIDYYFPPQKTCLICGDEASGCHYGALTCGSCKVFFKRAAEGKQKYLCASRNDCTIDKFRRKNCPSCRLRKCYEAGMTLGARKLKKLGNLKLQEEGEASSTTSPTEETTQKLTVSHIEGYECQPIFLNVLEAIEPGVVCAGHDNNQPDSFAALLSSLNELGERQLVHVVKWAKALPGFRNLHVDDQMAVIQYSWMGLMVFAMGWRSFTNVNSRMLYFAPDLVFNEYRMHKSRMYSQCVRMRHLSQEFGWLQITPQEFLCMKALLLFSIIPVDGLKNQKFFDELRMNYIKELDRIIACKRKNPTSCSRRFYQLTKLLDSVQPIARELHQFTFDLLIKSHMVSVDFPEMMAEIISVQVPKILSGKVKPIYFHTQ
Method in brief: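 Steps: seed AR-UAS-bla GripTite HEK293 cells, incubate 4 h at 37C; pin in test compound, then add agonist R1881; incubate 16 h at 37C; add LiveBLAzer B/G FRET substrate, 2 h at room temperature; read fluorescence.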

[7] = target: Androgen receptor (Homo sapiens) (UniProt P10275); assay: qHTS assay to identify small molecule agonists of the androgen receptor (AR) signaling pathway (AID 743036; active = well fitted activation curve with a large enough effect in the signal ratio in the repeat runs, with a control signal flat, not every such curve was filed as active; the % refers to the signal ratio)
Method in brief: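 In this Tox21 qHTS, 2,000 HEK293 AR-bla cells per well were incubated with compounds for 16 h at 37C and 5% CO2. Fluorescence intensity was recorded 2 h after adding LiveBLAzer B/G FRET substrate at room temperature.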

[8] = target: Androgen receptor (Homo sapiens) (UniProt P10275); assay: qHTS assay to identify small molecule agonists of the androgen receptor (AR) signaling pathway using the MDA cell line (AID 743040; also: nearly all actives have a fitted effect of over 20% in size)
Method in brief: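 Cell-based luciferase reporter: MDA-kb2, MMTV promoter (AR + GR response elements). 16 h compound exposure at 37C; ONE-Glo, 30 min RT, luminescence.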

[9] = qHTS assay to identify small molecule antagonists of the androgen receptor (AR) signaling pathway using the MDA cell line - cell viability counter screen (AID 743041; also: nearly all actives have a fitted effect of over 45% in size)
Method in brief: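 In this qHTS counter assay, fluorescence intensity after CellTiter-Fluor addition indicated viability of MDA-kb2 AR-luc cells given compounds and R1881 for 16 h at 37C.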

[10] = target: Androgen receptor (Homo sapiens) (UniProt P10275); assay: qHTS assay to identify small molecule antagonists of the androgen receptor (AR) signaling pathway using the MDA cell line (AID 743042; also: nearly all actives have a fitted effect of over 55% in size)
Method in brief: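 MDA-kb2 cells (human breast carcinoma, stably carrying an MMTV-luciferase reporter responsive to AR and GR) were plated at 3,000 cells/well and preincubated 5 hr at 37C, then given compound plus R1881 agonist for 16 h. ONE-Glo luminescence was read.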

[11] = qHTS assay to identify small molecule antagonists of the thyroid receptor (TR) signaling pathway - cell viability counter screen (AID 743064); also: nearly all actives have a fitted effect of over 50% in size
Method in brief: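 Counter screen for cytotoxicity: compound plus T3 (1 nM final) on GH3.TRE-Luc cells, 23.5 h at 37 °C, then fluorescence viability readout with CellTiter-Fluor.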

[12] = qHTS assay to identify small molecule antagonists of the thyroid receptor (TR) signaling pathway (AID 743065); also: series mostly up to about 70 µM; nearly all actives have a fitted effect of over 55% in size
Method in brief: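 GH3.TRE-Luc rat pituitary cells carrying two TR response elements driving luciferase were plated for 4 h, given compound plus 1 nM T3 (final), and incubated 23.5 h at 37 C. ONE-Glo luminescence measured reporter inhibition; CellTiter-Fluor fluorescence tracked cytotoxicity.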

[13] = tested on: thyroid hormone receptor (rat, GH3 cells); assay: qHTS assay to identify small molecule agonists of the thyroid receptor (TR) signaling pathway (AID 743066; calls by dose curve)
[14] = target: Estrogen receptor (Homo sapiens) (UniProt P03372); assay: qHTS assay to identify small molecule antagonists of the estrogen receptor alpha (ER-alpha) signaling pathway (AID 743069; active = well fitted curve in the direction sought with a large enough effect in the signal ratio in the repeat runs, not every such curve was filed as active; the % refers to the signal ratio)
Sequence of Estrogen receptor (Homo sapiens) (P03372 whole entry, looked up): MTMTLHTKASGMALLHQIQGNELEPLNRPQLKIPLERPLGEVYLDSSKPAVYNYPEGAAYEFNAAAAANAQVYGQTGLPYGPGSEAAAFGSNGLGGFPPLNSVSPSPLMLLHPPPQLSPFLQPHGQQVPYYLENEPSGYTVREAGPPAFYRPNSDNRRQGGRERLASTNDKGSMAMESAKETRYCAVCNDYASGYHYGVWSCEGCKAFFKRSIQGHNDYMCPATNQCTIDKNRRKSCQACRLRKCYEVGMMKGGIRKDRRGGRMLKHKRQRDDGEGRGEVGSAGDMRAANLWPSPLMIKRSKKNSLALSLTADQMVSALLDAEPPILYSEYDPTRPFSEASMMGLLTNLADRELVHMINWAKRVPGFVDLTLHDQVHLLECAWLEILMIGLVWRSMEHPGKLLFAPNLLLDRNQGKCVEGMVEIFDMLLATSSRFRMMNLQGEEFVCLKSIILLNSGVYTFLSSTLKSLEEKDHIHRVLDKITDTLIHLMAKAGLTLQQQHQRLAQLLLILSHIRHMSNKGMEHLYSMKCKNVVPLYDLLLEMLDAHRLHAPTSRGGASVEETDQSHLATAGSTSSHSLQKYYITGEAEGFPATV
Method in brief: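 A 17beta-estradiol challenge was applied right after compound transfer to ER-alpha-UAS-bla HEK293 cells previously kept in charcoal-stripped serum. Plates stood 18 hr at 37C and 5% CO2; fluorescence was read following 2 hr FRET substrate loading at room temperature.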

[15] = qHTS assay to identify small molecule antagonists of the estrogen receptor alpha (ER-alpha) signaling pathway - cell viability counter screen (AID 743074; calls by dose curve;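 also: HEK293 cells carrying ER-alpha-UAS-bla reporter stimulated with 17beta-estradiol; nearly all actives have a fitted effect of over 45% in size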)
[16] = target: Estrogen receptor (Homo sapiens) (UniProt P03372); assay: qHTS assay to identify small molecule agonists of the estrogen receptor alpha (ER-alpha) signaling pathway (AID 743075; calls by dose curve;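 also: HEK293 GripTite cells with ER-alpha and UAS-driven beta-lactamase reporter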)
[17] = target: Estrogen receptor (Homo sapiens) (UniProt P03372); assay: qHTS assay to identify small molecule agonists of the estrogen receptor alpha (ER-alpha) signaling pathway using the BG1 cell line (AID 743079); also: nearly all actives have a fitted effect of over 20% in size
[18] = qHTS assay to identify small molecule antagonists of the estrogen receptor alpha (ER-alpha) signaling pathway using the BG1 cell line (AID 743080; calls by dose curve;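 also: BG1 cells stimulated with 17beta-estradiol alongside compound; series mostly up to about 70 µM; nearly all actives have a fitted effect of over 25% in size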)
Method in brief: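 Quantitative HTS on the Tox21 10K library: BG1 cells with endogenous ER-alpha and ERE-luciferase reporter, 17beta-estradiol stimulation, 21.5 h compound exposure, luminescence endpoint with parallel fluorescence cytotoxicity counter-read.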

[19] = qHTS assay to identify small molecule antagonists of the estrogen receptor alpha (ER-alpha) signaling pathway using the BG1 cell line - cell viability counter screen (AID 743081);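 also: compound given together with 17beta-estradiol as the ER stimulus; series mostly up to about 70 µM; nearly all actives have a fitted effect of over 45% in size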
Aromatase (Homo sapiens) = Aromatase (Homo sapiens) (UniProt P11511); assay: qHTS assay to identify aromatase inhibitors (AID 743083)
Sequence of Aromatase (Homo sapiens) (P11511 whole entry, looked up): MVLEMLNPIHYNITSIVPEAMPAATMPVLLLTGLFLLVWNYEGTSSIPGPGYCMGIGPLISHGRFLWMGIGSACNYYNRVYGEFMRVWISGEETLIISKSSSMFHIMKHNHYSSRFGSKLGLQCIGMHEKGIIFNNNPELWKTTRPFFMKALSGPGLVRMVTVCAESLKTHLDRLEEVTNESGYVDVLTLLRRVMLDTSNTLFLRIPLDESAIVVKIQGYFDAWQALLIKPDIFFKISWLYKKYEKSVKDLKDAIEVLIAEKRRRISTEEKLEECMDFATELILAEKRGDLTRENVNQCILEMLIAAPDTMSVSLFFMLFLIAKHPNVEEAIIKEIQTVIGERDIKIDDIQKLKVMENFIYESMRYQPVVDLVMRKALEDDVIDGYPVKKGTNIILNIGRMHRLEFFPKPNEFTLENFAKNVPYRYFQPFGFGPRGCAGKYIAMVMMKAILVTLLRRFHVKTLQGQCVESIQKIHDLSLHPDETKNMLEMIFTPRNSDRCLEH
% is scaled to controls: 0 for no effect and ±100 for the full control effect.

O=C(O)C(=O)Cc1ccccc1
inactive: outcome [1] | Potency [2] | Potency [3] | Potency [4] | Potency [5] | Potency [6] | outcome [7] | outcome [8] | Potency [9] | Potency [10] | Potency [11] | Potency [12] | outcome [13] | outcome [14] | outcome [15] | outcome [16] | Potency [17] | Potency [18] | outcome [19] | Potency (Aromatase (Homo sapiens))

OCCN(CCO)c1cccc(Cl)c1
inactive: outcome [1] | Potency [2] | Potency [3] | Potency [4] | Potency [5] | Potency [6] | outcome [7] | outcome [8] | Potency [9] | Potency [10] | Potency [11] | Potency [12] | outcome [13] | outcome [15] | outcome [19] | Potency (Aromatase (Homo sapiens))

COc1nccnc1NS(=O)(=O)c1ccc(N)cc1
inactive: outcome [1] | Potency [2] | Potency [3] | Potency [4] | Potency [5] | outcome [7] | outcome [8] | Potency [9] | Potency [10] | Potency [11] | Potency [12] | outcome [13] | outcome [19] | Potency (Aromatase (Homo sapiens))

C=C(C)C(=O)OCCN(CC)CC
inactive: outcome [1] | Potency [2] | Potency [3] | Potency [4] | Potency [5] | outcome [7] | outcome [8] | Potency [9] | Potency [10] | Potency [12] | outcome [13] | outcome [15] | outcome [19] | Potency (Aromatase (Homo sapiens))

Cc1c(I)c(=O)n(-c2ccccc2)n1C
inactive: outcome [1] | Potency [2] | Potency [3] | Potency [4] | Potency [5] | Potency [9] | Potency [11] | Potency [12] | outcome [13] | outcome [14] | outcome [16] | Potency [17] | Potency [18] | outcome [19] | Potency (Aromatase (Homo sapiens))

CCNC(=O)C1CC(C)CCC1C(C)C (stereo unspecified)
inactive: outcome [1] | Potency [2] | Potency [3] | Potency [4] | Potency [5] | Potency [9] | Potency [11] | Potency [12] | outcome [13] | outcome [14] | outcome [15] | outcome [16] | Potency [17] | Potency [18] | outcome [19] | Potency (Aromatase (Homo sapiens))

Cc1ccc(S(=O)(=O)O)c(C)c1
inactive: outcome [1] | Potency [2] | Potency [3] | Potency [4] | Potency [5] | Potency [9] | Potency [11] | outcome [14] | outcome [15] | outcome [16] | Potency [17] | Potency [18] | outcome [19] | Potency (Aromatase (Homo sapiens))

C[Si](C)=O
inactive: viability change, negative = cytotoxic [1] -9.5% [at 7.04 µM] | activity change, negative = cytotoxicity [2] 12.9% [at 8.52 µM] | activity, negative = cytotoxicity [3] -9.66% [at 8.53 µM] | activity change, negative = cytotoxicity [4] 1.94% [at 8.55 µM] | activity change, negative = cytotoxicity [5] 2.74% [at 7.04 µM] | viability change, negative = cytotoxic [9] -9.84% [at 8.47 µM] | activity change, negative = cytotoxic [11] -4.47% [at 8.44 µM] | activity, negative = inhibition [12] 0.0327% [at 8.44 µM] | activation [13] 0.231% [at 8.08 µM] | activity, negative = cytotoxicity [15] 5.35% [at 6.72 µM] | activity change, negative = cytotoxicity [19] -7.83% [at 8.47 µM] | activity, negative = inhibition (Aromatase (Homo sapiens)) 11% [at 8.47 µM]

CC(=O)NCCCCCC(=O)O
inactive: outcome [1] | Potency [2] | Potency [3] | Potency [4] | Potency [5] | Potency [9] | Potency [11] | Potency [12] | outcome [13] | outcome [14] | outcome [15] | outcome [16] | Potency [17] | Potency [18] | outcome [19] | Potency (Aromatase (Homo sapiens))

NS(=O)(=O)c1ccc(NC(=O)CCC(=O)O)cc1
inactive: outcome [1] | Potency [2] | Potency [3] | Potency [4] | Potency [5] | Potency [9] | Potency [11] | Potency [12] | outcome [13] | outcome [14] | outcome [15] | outcome [16] | Potency [17] | Potency [18] | outcome [19] | Potency (Aromatase (Homo sapiens))

CO[C@@H]1[C@@H](OC(N)=O)[C@@H](O)[C@H](Oc2ccc3c(O)c(NC(=O)c4ccc(O)c(CC=C(C)C)c4)c(=O)oc3c2C)OC1(C)C
inactive: outcome [1] | Potency [2] | Potency [3] | Potency [4] | Potency [5] | Potency [9] | Potency [11] | Potency [12] | outcome [13] | outcome [14] | outcome [15] | outcome [16] | Potency [17] | Potency [18] | outcome [19] | Potency (Aromatase (Homo sapiens))

CCCCCCCCC1CCC(=O)O1 (stereo unspecified)
inactive: outcome [1] | Potency [2] | Potency [3] | Potency [4] | Potency [5] | Potency [9] | Potency [11] | Potency [12] | outcome [13] | outcome [16] | outcome [19] | Potency (Aromatase (Homo sapiens))

COCCOC(=O)C1=C(C)NC(C)=C(C(=O)OC(C)C)C1c1cccc([N+](=O)[O-])c1 (stereo unspecified)
inactive: outcome [1] | Potency [5] | Potency [9] | Potency [11] | outcome [13] | outcome [15] | outcome [16] | Potency [17] | Potency [18] | outcome [19] | Potency (Aromatase (Homo sapiens))
active: Potency [2] 26.6 µM | Potency [3] 26.6 µM | Potency [4] 23.7 µM

O=S(=O)(O)CCN1CCN(CCO)CC1
inactive: outcome [1] | Potency [2] | Potency [3] | Potency [4] | Potency [5] | Potency [9] | Potency [11] | Potency [12] | outcome [13] | outcome [15] | outcome [19] | Potency (Aromatase (Homo sapiens))

C[Si](C)(C)C
inactive: outcome [1] | Potency [2] | Potency [3] | Potency [4] | Potency [5] | Potency [9] | Potency [11] | Potency [12] | outcome [13] | outcome [15] | outcome [19] | Potency (Aromatase (Homo sapiens))

CCCCCCOC(=O)CC
inactive: outcome [1] | Potency [2] | Potency [3] | Potency [4] | Potency [5] | Potency [9] | Potency [12] | outcome [13] | outcome [14] | outcome [15] | outcome [16] | Potency [17] | Potency [18] | outcome [19] | Potency (Aromatase (Homo sapiens))

c1ccc2c(c1)ccc1c3ccccc3ccc21
inactive: outcome [1] | Potency [2] | Potency [3] | Potency [4] | Potency [5] | Potency [9] | Potency [11] | Potency [12] | outcome [13] | outcome [15] | outcome [19] | Potency (Aromatase (Homo sapiens))

BrCCCCCBr
inactive: outcome [1] | Potency [2] | Potency [3] | Potency [4] | Potency [5] | Potency [9] | Potency [11] | Potency [12] | outcome [13] | outcome [14] | outcome [16] | Potency [17] | Potency [18] | outcome [19] | Potency (Aromatase (Homo sapiens))
